In PubChem BioAssay (NCATS) one finds Potency and viability (% of DMSO) data, which are given here for 18 compounds.

Results filed as inconclusive are left out. Activity calls are given as the source filed them. Calls follow the shape of the dose curve; as a rule, active = well fitted curve in the direction sought with a large enough effect; inconclusive = small, poorly fitted or top-dose-only effect, or another doubt; inactive = no such curve, though single readings can be large; an effect the other way counts as inactive or inconclusive.

Assay [1] in a line: Quantitative High-Throughput drug screen in 47 multiple myeloma cell lines against the NCATS MIPE library collection: EJM_DSMZ cell viability assay (AID 1918926; also: nearly all actives have a fitted effect of over 30% in size; also: potency is read from the fitted curve at half-maximal effect). In short, it runs like this:
(§1)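 Primary qHTS used for cherry-picking: cells at 500/well, library compounds for 48 h (37C, 5% CO2), luminescent ATP assay.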

Assay [2] in a line: Quantitative High-Throughput drug screen in 47 multiple myeloma cell lines against the NCATS MIPE library collection: ARP1_JJKsccF8 cell viability assay (AID 1918928; also: nearly all actives have a fitted effect of over 40% in size; also: potency is read from the fitted curve at half-maximal effect). A digest of the protocol: (§2)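 Myeloma cells, 500 per well, were exposed to MIPE 4.0 drugs by pin transfer for 48 h at 37 °C, 5% CO2. Viability was read as ATP luminescence with CellTiter-Glo, normalised to DMSO-only (100%) and medium-only (0%) wells.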

Assay [3] can be described thus: Quantitative High-Throughput drug screen in 47 multiple myeloma cell lines against the NCATS MIPE library collection: Karpas620_DSMZ cell viability assay (AID 1918959). Also: nearly all actives have a fitted effect of over 30% in size. In short, it runs like this:
(§3)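 Inhibition of cell viability is measured here. Each line was plated at 500 cells per well, treated with MIPE 4.0 drugs, kept 48 hours at 37C, then assayed for ATP content by CellTiter-Glo luminescence.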

Assay [4] in a line: Quantitative High-Throughput drug screen in 47 multiple myeloma cell lines against the NCATS MIPE library collection: KMM1_JCRB cell viability assay (AID 1918960). Also: nearly all actives have a fitted effect of over 30% in size. Also: potency is read from the fitted curve at half-maximal effect. In short, it runs like this:
as §2

The nature of assay [5]: Quantitative High-Throughput drug screen in 47 multiple myeloma cell lines against the NCATS MIPE library collection: JIM3_ECACC cell viability assay (AID 1918963; also: nearly all actives have a fitted effect of over 35% in size; also: potency is read from the fitted curve at half-maximal effect). A digest of the protocol: as §3
Assay [6] is described as follows: Quantitative High-Throughput drug screen in 47 multiple myeloma cell lines against the NCATS MIPE library collection: JIM1_ECACC cell viability assay (AID 1918964; also: potency is read from the fitted curve at half-maximal effect). In short, it runs like this: as §1
A short description of assay [7]: Quantitative High-Throughput drug screen in 47 multiple myeloma cell lines against the NCATS MIPE library collection: JJN3_DSMZ cell viability assay (AID 1918966; also: nearly all actives have a fitted effect of over 50% in size; also: potency is read from the fitted curve at half-maximal effect). A digest of the protocol:
as §1

The nature of assay [8]: Quantitative High-Throughput drug screen in 47 multiple myeloma cell lines against the NCATS MIPE library collection: H1112_PLB cell viability assay (AID 1918967; also: nearly all actives have a fitted effect of over 30% in size; also: potency is read from the fitted curve at half-maximal effect). A digest of the protocol:
as §1

Assay [9] is described as follows: Quantitative High-Throughput drug screen in 47 multiple myeloma cell lines against the NCATS MIPE library collection: Karpas25_ECACC cell viability assay (AID 1918968; also: nearly all actives have a fitted effect of over 35% in size; also: potency is read from the fitted curve at half-maximal effect). A digest of the protocol: as §1
Assay [10] in a line: Quantitative High-Throughput drug screen in 47 multiple myeloma cell lines against the NCATS MIPE library collection: KMS12BM_JCRB cell viability assay (AID 1918971). Also: nearly all actives have a fitted effect of over 35% in size. Also: potency is read from the fitted curve at half-maximal effect. A digest of the protocol:
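Steps: seed 500 cells per well; pin-transfer MIPE 4.0 library; incubate 48 h at 37C, 5% CO2, humidified; add CellTiter-Glo, 5 min room temperature; read luminescence.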

Assay [11] in a line: Quantitative High-Throughput drug screen in 47 multiple myeloma cell lines against the NCATS MIPE library collection: AMO1_DSMZ cell viability assay (AID 1918927; also: nearly all actives have a fitted effect of over 30% in size; also: potency is read from the fitted curve at half-maximal effect). A digest of the protocol:
as §1

Assay [12] in a line: Quantitative High-Throughput drug screen in 47 multiple myeloma cell lines against the NCATS MIPE library collection: ARD_JJKsccE7 cell viability assay (AID 1918929; also: potency is read from the fitted curve at half-maximal effect). In short, it runs like this:
as §1

A short description of assay [13]: Quantitative High-Throughput drug screen in 47 multiple myeloma cell lines against the NCATS MIPE library collection: Karpas417_ECACC cell viability assay (AID 1918961). Also: potency is read from the fitted curve at half-maximal effect. To be noted: Karpas417 myeloma viability, CellTiter-Glo ATP luminescence, 48 h; viability (% of DMSO): at 45.8 µM (top of the series). A digest of the protocol: (§4)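 qHTS of the MIPE 4.0 collection: 500 myeloma cells/well, 48 h drug exposure at 37C in 5% CO2, then CellTiter-Glo for 5 min at room temperature before luminescence reading.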
For orientation: In ATP-based viability assays light output follows the ATP content of the culture.

Assay [14] can be described thus: Quantitative High-Throughput drug screen in 47 multiple myeloma cell lines against the NCATS MIPE library collection: INA6_PLB cell viability assay (AID 1918965; also: nearly all actives have a fitted effect of over 55% in size; also: potency is read from the fitted curve at half-maximal effect). In short, it runs like this:
as §4

Assay [15] can be described thus: Quantitative High-Throughput drug screen in 47 multiple myeloma cell lines against the NCATS MIPE library collection: KHM11_PLB cell viability assay (AID 1918962). Also: nearly all actives have a fitted effect of over 35% in size. Also: potency is read from the fitted curve at half-maximal effect. A digest of the protocol:
as §3

Assay [16] in a line: Quantitative High-Throughput drug screen in 47 multiple myeloma cell lines against the NCATS MIPE library collection: KMS21BM_JCRB cell viability assay (AID 1918974). Also: potency is read from the fitted curve at half-maximal effect. To be noted: ATP luminescence, 48 h; viability: at 45.8 µM (top of the series) unless noted. A digest of the protocol:
as §1

Assay [17] in a line: Quantitative High-Throughput drug screen in 47 multiple myeloma cell lines against the NCATS MIPE library collection: KMS27_JCRB cell viability assay (AID 1918970). Also: nearly all actives have a fitted effect of over 30% in size. In short, it runs like this: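 CellTiter-Glo luminescence after 48 h drug exposure at 37 °C; 500 cells/well, 1536-well format, pin-tool compound addition; DMSO = 100%, media-only = 0% viability.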
Assay [18] in a line: Quantitative High-Throughput drug screen in 47 multiple myeloma cell lines against the NCATS MIPE library collection: KMS12PE_JCRB cell viability assay (AID 1918972). Also: nearly all actives have a fitted effect of over 30% in size. Also: potency is read from the fitted curve at half-maximal effect. In short, it runs like this:
as §4

Assay [19] in a line: Quantitative High-Throughput drug screen in 47 multiple myeloma cell lines against the NCATS MIPE library collection: KMS20_JCRB cell viability assay (AID 1918973). Also: nearly all actives have a fitted effect of over 45% in size. Also: potency is read from the fitted curve at half-maximal effect. In short, it runs like this: as §1

`O=C(O)CO.[NH2-].[NH2-].[Pt+2]`: the Potency result in assay [1], in assay [2], in [3], in assay [4], in assay [5] and in assay [6] was “inactive” throughout. The Potency result in assay [7], in [8], in assay [9] and in assay [10] was “inactive” in each case.

For `COc1cc(-c2nn(C3CCC(N4CCN(C(C)=O)CC4)CC3)c3ncnc(N)c23)ccc1NC(=O)c1cc2ccccc2n1C` (centres undefined), the Potency in [1] is 20900 nM (active); in [11] it was 590 nM (active); in [12] it was 372 nM (active); in assay [4], 372 nM (active); in assay [5], 2350 nM (active); in assay [6], 235 nM (active). In addition, the Potency in assay [14] is 2960 nM (active); in assay [7] it was 7430 nM (active); in assay [8], 83.3 nM (active); in assay [10], 10500 nM (active). The Potency result in [13] was “inactive”.

As for `COc1ccc2c(c1)CC[C@@H](CN(C)CC(=O)O)[C@H]2c1ccccc1`, the Potency in assay [11] was 590 nM (active); in assay [2], 3320 nM (active); in assay [12], 1320 nM (active); in [4], 1320 nM (active); in assay [15] it was 662 nM (active); in assay [5] it was 1660 nM (active). In addition, the Potency in [6] was 372 nM (active); in [14], 2960 nM (active); in assay [7], 10500 nM (active); in [10] it was 2090 nM (active); in assay [16], 5260 nM (active).

With `Cn1c(CNc2ccc(C(=N)N)cc2)nc2cc(C(=O)N(CCC(=O)O)c3ccccn3)ccc21`, the Potency in assay [1] was 0.6 nM (active). Besides, the Potency result in [11], in assay [2], in assay [12], in assay [3], in assay [4] and in [15] was “inactive” in each case. The Potency result in assay [5], in assay [6], in assay [8], in assay [17], in [10] and in assay [18] was “inactive” in each case.

With `CC(C)(O)CCc1ccc(OCc2cc(-c3cccc(OC(F)F)c3)c3ncccc3c2)cc1`, the Potency entry in [1], in assay [11], in assay [3], in assay [4], in [5] and in [17] was “inactive” throughout. The Potency result in assay [10] and in assay [18] was “inactive” in each case. Moreover, the Potency in assay [8] is 20900 nM (active).

With `C1Cc2[nH]nc(-c3nn[nH]n3)c2C1`, the Potency entry in assay [1], in assay [11], in assay [3], in assay [4], in [14] and in assay [8] was “inactive” in each case. The Potency entry in [9], in [17] and in assay [10] was “inactive” throughout.

In the case of `CC(C)(C)c1cc(NC(=O)Nc2ccc(-c3cn4c(n3)sc3cc(OCCN5CCOCC5)ccc34)cc2)no1`, the Potency is 18700 nM (active) in assay [1], 3320 nM (active) in [14], 13200 nM (active) in assay [9] and 16600 nM (active) in [10]. In addition, the Potency entry in [3] and in assay [16] was “inactive” throughout.

As to `Cn1c2cc(S(C)=O)sc2c2cnn(Cc3cccc(N)c3)c(=O)c21` (centres undefined), the Potency result in assay [1], in [11], in assay [2], in assay [12], in [3] and in assay [4] was “inactive” each time. Also, the Potency entry in assay [13], in [5], in assay [6], in assay [7], in assay [8] and in assay [9] was “inactive” in each case. In [10], the Potency result was “inactive”.

Turning to `Cn1c(=O)n(-c2ccc(C(C)(C)C#N)cc2)c2c3cc(-c4cnc5ccccc5c4)ccc3ncc21`, the Potency in [1] was 833 nM (active); in assay [2], 18.7 nM (active); in assay [5], 132 nM (active); in assay [6], 20.9 nM (active); in assay [14], 16.6 nM (active); in [7], 148 nM (active). Also, the Potency in assay [9] is 10.5 nM (active); in [10], 13.2 nM (active); in assay [18], 52.6 nM (active); in assay [19] it was 372 nM (active).

Take `CC(C)(C)NC(=O)[C@H]1CN(Cc2cccnc2)CCN1C[C@@H](O)C[C@@H](Cc1ccccc1)C(=O)N[C@H]1c2ccccc2C[C@H]1O`: the Potency result in assay [3], in assay [13] and in assay [6] was “inactive” in each case. For the same compound, the results for the Potency in assay [5] and in [9] were 5260 nM (active) and 4180 nM (active), respectively.

Take `CC(C)c1noc(N2CCC(COc3ccc(-c4ccc(S(C)(=O)=O)cc4)nc3)CC2)n1`: the Potency entry in [3], in [13], in assay [6] and in assay [8] was “inactive” in each case. Also, the values for the Potency in [14], in [9] and in assay [18] were 1870 nM (active), 1480 nM (active) and 418 nM (active), respectively.

`CNC(=O)c1ccc(-c2cnc3ncc(Cc4ccc5ncccc5c4)n3n2)cc1F`: the Potency entry in assay [3], in assay [4] and in [5] was “inactive” in each case. Also, the Potency in [7] is 5900 nM (active).

For the compound `O=C(O)[C@H](Cc1c[nH]c2ccccc12)N1C(=O)c2ccccc2C1=O`, the Potency entry in assay [1], in assay [2], in assay [3], in assay [4], in assay [5] and in assay [6] was “inactive” each time. In addition, the Potency result in assay [18], in [19] and in assay [16] was “inactive” throughout.

As to `Cc1cnc(-c2cnc(NCCNc3ccc(C#N)cn3)nc2-c2ccc(Cl)cc2Cl)[nH]1`, the Potency result in [12], in assay [3], in assay [4], in assay [6] and in assay [17] was “inactive” throughout. Further, the Potency in assay [15] is 16600 nM (active); in [14] it was 2350 nM (active); in assay [9], 5900 nM (active).

For `CC[C@@H]1C(=O)N(C)c2cnc(Nc3ccc(C(=O)NC4CCN(C)CC4)cc3OC)nc2N1C1CCCC1`, the Potency in assay [1] was 3720 nM (active); in assay [11] it was 83.3 nM (active); in assay [2], 37.2 nM (active); in assay [12], 29.6 nM (active); in assay [4], 23.5 nM (active); in assay [13] it was 1870 nM (active). The Potency is 23.5 nM (active) in assay [5]; 83.3 nM (active) in assay [14]; 7430 nM (active) in assay [7]; 4690 nM (active) in assay [9]; 23.5 nM (active) in assay [10]; 6620 nM (active) in assay [19].

With `CC(C)Nc1cc(C(F)(F)F)cc2nc(NC(=O)c3cccnc3)nn12`, the Potency in assay [1] is 14800 nM (active). The Potency entry in assay [12], in assay [3], in [4], in assay [5], in [6] and in [8] was “inactive” in each case. The Potency result in assay [9], in [17] and in assay [18] was “inactive” in each case.

On to `NC(=O)c1cccc2cn(-c3ccc([C@@H]4CCCNC4)cc3)nc12`, for which the Potency result in assay [1], in assay [5], in [9] and in assay [17] was “inactive” in each case. Also, in assay [13], the viability (% of DMSO) is 72.2% (active). Besides, the Potency was 14800 nM (active) in assay [14] and 20900 nM (active) in assay [8].

Consider `Clc1ccc2ncc(-c3cccc(NC4CNC4)n3)n2c1`, for which the Potency in [1] is 18700 nM (active); in [11] it was 4690 nM (active); in [2] it was 23500 nM (active); in assay [4] it was 2350 nM (active); in assay [15] it was 8330 nM (active); in assay [5] it was 14800 nM (active). For the same compound, the Potency was 5900 nM (active) in assay [14]; 16600 nM (active) in [7]; 11800 nM (active) in assay [8]; 26400 nM (active) in assay [9]; 23500 nM (active) in assay [10]; 5900 nM (active) in [18]. Besides, the Potency result in [3], in assay [13] and in assay [17] was “inactive” each time.
